According to the supplement of paper PMC3334620:
The full ranking holds about 33,000 sequences; the median of “E-score (-0.5 to 0.5)” is about -0.035, and the highest 2% start at about 0.34. The sample holds the highest values, similar sequences and a random draw of the others, so the mix is not that of the screen.

biological target: T1, Mot3 (UniProt P54785); assay: PBM E-score (8-mer binding enrichment) (E-score (-0.5 to 0.5)); higher = stronger / more preferred TF binding; settings: protein concentration: 200 nM; construct: GST-full length
T1 sequence: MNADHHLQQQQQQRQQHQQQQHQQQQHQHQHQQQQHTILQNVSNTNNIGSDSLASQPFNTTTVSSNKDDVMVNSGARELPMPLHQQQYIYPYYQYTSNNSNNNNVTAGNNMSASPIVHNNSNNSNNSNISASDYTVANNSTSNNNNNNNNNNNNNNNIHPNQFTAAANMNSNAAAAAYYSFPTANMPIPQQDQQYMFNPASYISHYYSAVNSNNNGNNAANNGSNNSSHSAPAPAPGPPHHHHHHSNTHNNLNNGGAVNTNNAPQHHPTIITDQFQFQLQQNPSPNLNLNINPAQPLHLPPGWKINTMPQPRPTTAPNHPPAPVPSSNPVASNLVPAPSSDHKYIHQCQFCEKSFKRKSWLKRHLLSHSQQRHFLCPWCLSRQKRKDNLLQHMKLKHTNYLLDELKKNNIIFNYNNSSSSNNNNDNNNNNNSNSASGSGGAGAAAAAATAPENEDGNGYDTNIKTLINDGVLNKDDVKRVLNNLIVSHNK
Experimental: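 Universal 'all 10-mer' protein binding microarrays (Agilent AMADID 015681) probed with GST-tagged S. cerevisiae TFs (full-length or DBD) made by in vitro transcription/translation (PURExpress), about 100-200 nM. Bound TF was detected with fluorescent anti-GST. Each ungapped 8-mer (which stands for itself and its reverse complement) is scored by the PBM enrichment score (E-score), a modified Wilcoxon-Mann-Whitney statistic from -0.5 to +0.5, computed with the Universal PBM Analysis Suite. Scale: above 0.35 generally sequence-specific binding.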

Point of comparison: ACGGCAAG, “PBM E-score” value -0.116. Against it:
- CATGTCGA — higher, 0.351
- GGGTTCTA — lower, -0.176
- GTCTGTAA — higher, 0.149
- CGTTTAGA — higher, 0.0393
- AGTTTACC — higher, 0.0908
- AGTTTACA — higher, 0.363
- CGTTTACA — higher, 0.349
- CGTTTACC — higher, 0.0878
- AGTTTACG — higher, 0.188
- AAAGATGC — higher, 0.132
- AGTCCTCC — lower, -0.221
- CACAGAAG — higher, -0.00641
- CTTGAAAG — higher, 0.0362
- AGGAGGGG — lower, -0.156
- GAAGCCAC — lower, -0.196
- GGCCTGCA — higher, -0.0526
- AGCCTGCA — higher, 0.344
- GGCCTGTA — higher, 0.148
- CGCCTGAA — higher, 0.297
- GGCCTGAA — lower, -0.277
- AGCCTGAA — higher, 0.223
- TGCCTGAA — higher, 0.48
- CGCCTGCA — higher, 0.23
- AGCCTGTA — higher, 0.342
- CAGTACTG — lower, -0.132
- CCCCCGCA — lower, -0.214
- GTCTCGCA — lower, -0.238
- CGATCAAC — higher, 0.0859
- AAACCCCT — higher, 0.0363
- GATGCTAC — lower, -0.122
- CAAACGCC — lower, -0.143
- AACCCACA — higher, 0.0686
- ACTGCCTA — higher, 0.199
- GATGCCAA — lower, -0.148
- AATGCCCG — lower, -0.316
- AATGCCGA — lower, -0.249
- AATGCCTG — higher, 0.352
- AATGCCTA — higher, 0.359
- CATGCCTA — higher, 0.245
- GATGCCTA — higher, 0.439
- AATGCCTC — higher, -0.0227
- CGATTTGC — lower, -0.216
- ATGGCGAC — lower, -0.254
- ACAGATCG — lower, -0.134
- CGAATGAC — higher, 0.186
- ACGCCCTG — higher, -0.0695
- AACTGGAT — lower, -0.153
- GGAGCCAA — lower, -0.117
- ACAACCAA — higher, 0.00653
- GATGTACA — higher, 0.259
- TCTGTACA — higher, 0.235
- CATGTACA — higher, 0.387
- TATGTACA — higher, 0.353
- AATGTACA — higher, 0.292
- CATGTACG — higher, 0.239
- GGCTCTGA — higher, 0.00444
- GTCTGATA — higher, 0.0245
- CACAATCG — higher, 0.018
- GGGTAGTA — higher, -0.109
- CCAAAGTC — lower, -0.189
- CAAGGGGC — lower, -0.148
- ACGTGCTC — higher, 0.0193
- ACCTGGGA — higher, -0.0112
- GACAGAAA — higher, 0.0469
- GACAGGAC — lower, -0.231
- AACAGGAG — higher, 0.0835
- CACAGGAC — lower, -0.175
- AACAGGAC — higher, 0.19
- CACAGGAA — higher, 0.385
- TAGAGGAA — higher, -0.0809
- TACAGGAA — higher, 0.43
- CACAGGAG — higher, 0.0555
- AACAGGAA — higher, 0.416
- TACAGTAA — higher, 0.194
- GACAGGAA — higher, 0.374
- ACTGAGGC — lower, -0.119
- ATTCACTA — higher, 0.124
- ACCATTAC — higher, 0.168
- CGGTCCCA — lower, -0.296
- AACCAGCT — higher, 0.0762
- ACTAGCAG — higher, 0.109
- ACTCCAAG — higher, -0.0115
- AGTCCGAT — lower, -0.158
- AGAAACGA — higher, 0.0178
- CGTCGTAA — higher, 0.0759
- AGGTTGGA — lower, -0.173
- GGGAGGCA — higher, 0.364
- AGGAGGCC — lower, -0.263
- GGGAGGGA — lower, -0.149
- GGGAGGAA — higher, -0.11
- AGGAGGCA — higher, 0.382
- CGGAGGCC — lower, -0.224
- AGGAGGCG — lower, -0.163
- CGGAGGCA — higher, 0.375
- CGGAGGTA — higher, -0.0405
- CAGACCAC — higher, -0.109
- GTGGCCTA — higher, 0.0303
- ATCTAAAG — higher, 0.136
- ACCAAGCA — higher, -0.0877
- CGGGGACC — higher, -0.0971
- AGAAACTA — higher, -0.0831
- GTGGATGA — higher, -0.0229
- AGGGCAAA — higher, -0.0247
- ACGGCAAT — higher, 0.0994
- AAGGCGAA — higher, -0.0356
- AAGGCAAC — higher, 0.487
- AAGGCAGT — higher, -0.0323
- ATGGCAAC — higher, -0.0341
- AAGGCAAA — higher, 0.479
- AAGGCAGC — higher, 0.276
- AAGGCAAT — higher, 0.479
- AAGGCAAG — higher, 0.485
- AAGGCAGG — higher, 0.231
